Experimental data: PubChem BioAssay AID588852 (The Scripps Research Institute Molecular Screening Center, 2011)
Hit rate of the full screen: of about 360,000 compounds, about 4,600 (1.3%) were called active. For the sample, actives were picked, then their nearest neighbours and some compounds at random. A number with no mark means an inactive call.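 The calls were made as follows: active = percent inhibition above its own plate's cutoff, namely the mean of that plate's compound wells plus 3 SD; inactive = the rest.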

These molecules were tested against Muscarinic acetylcholine receptor M1 (Homo sapiens) (UniProt P11229) (assay: human M1 muscarinic receptor antagonists, primary screen, CHO-K1 cells, Fluo-8 calcium fluorescence, 1536-well (AID 588852;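 also: peak over basal fluorescence ratio during 140 s after agonist addition; 0% = ACh EC80 plus DMSO and 100% = DMSO alone without agonist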)). Details: CHO-K1 hM1, Fluo-8 calcium fluorescence, ACh EC80 antagonist; at 3 µM; stronger effect = higher value.
Muscarinic acetylcholine receptor M1 (Homo sapiens), sequence (P11229 whole entry, looked up): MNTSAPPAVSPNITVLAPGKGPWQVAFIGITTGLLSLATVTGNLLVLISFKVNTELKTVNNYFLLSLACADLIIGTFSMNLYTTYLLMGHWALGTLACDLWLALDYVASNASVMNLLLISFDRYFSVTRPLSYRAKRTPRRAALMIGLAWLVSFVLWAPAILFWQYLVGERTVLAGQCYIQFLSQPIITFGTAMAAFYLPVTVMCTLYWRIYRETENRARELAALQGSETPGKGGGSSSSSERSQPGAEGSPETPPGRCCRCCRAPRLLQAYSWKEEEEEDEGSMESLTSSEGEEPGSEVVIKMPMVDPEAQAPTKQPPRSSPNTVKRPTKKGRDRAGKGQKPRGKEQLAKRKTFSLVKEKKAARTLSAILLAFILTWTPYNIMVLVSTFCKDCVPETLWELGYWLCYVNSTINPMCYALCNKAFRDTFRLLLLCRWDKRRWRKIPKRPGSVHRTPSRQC

| SMILES | inhibition |
| --- | --- |
| Cc1cccc2c1-c1sc(C(=O)NCCCN3CCc4ccccc4C3)cc1CO2 | 58.2% (active) |
| C[C@H]1CN([C@@H](C)CO)C(=O)CCCn2cc(nn2)CO[C@@H]1CN(C)S(=O)(=O)c1cccc(C#N)c1 | -7.84% |
| COC(=O)c1ccc2nc(-c3cccc(Br)c3)c(Cc3ccc(OC)cc3C)n2c1 | -41.3% |
| COc1ccccc1C(=O)Nc1ccnn1C1CCN(C(=O)C(C)(C)C)CC1 | 47.4% (active) |
| CN(C)/C=C(\C#N)C(=O)c1cccnc1Oc1ccc(F)cc1F | -0.88% |
| CCN(CC)CCNC(=O)c1ccc(NC(=O)c2c(F)cccc2Cl)cc1 | -0.98% |
| CCN1C(=O)[C@H]2[C@@H](c3ccccc3)N[C@]3(CCCN(Cc4ccc(C)cc4)C3=O)[C@H]2C1=O | -5.93% |
| CN(C)CCOCCOc1ccc(Cl)c2ccccc12 | -1.32% |
| O=c1c2c(ncn1Cc1ccccc1)nc1n2CCC1 | -9.57% |
| Cc1ccc(NC(=O)CN(C)C(=O)c2cccc(S(=O)(=O)N3CCCC3)c2)cc1 | -6.53% |
| CCSc1nc2sc3c(c2c(=O)[nH]1)CC(C)(C)OC3 | -5.74% |
| CCNC(=S)N(CCN(CC)CC)Cc1cc2cc3c(cc2[nH]c1=O)OCO3 | -13.5% |
| O=C(COc1ccc(Cl)cc1)NC(=S)Nc1ccccc1N1CCOCC1 | 1.11% |
| C=C1C(=O)[C@]23C[C@H]1CCC2[C@@]1(C)C(C[C@@H]3O)[C@](C)(C(=O)O)CC[C@@H]1O (stereo not given in full) | -14.8% |
| O=C(c1ccco1)N1CCN(C(=O)C2c3ccccc3Oc3ccccc32)CC1 | 11.3% |
| CCOc1ccc(CN2CCN(Cc3ccc(C)o3)CC2CCO)cc1 (stereo not given) | 0.92% |
| COc1ccccc1-c1cnn2c(N3CCOCC3)cc(C)nc12 | -0.68% |
| Cc1nc2c(OCc3ccc(Cl)cc3)cccn2c1N(C)Cc1cccs1 | 38.4% (active) |
| COc1cc(/C=N/Nc2ccc(C)cc2)cc(Br)c1O | 1.92% |
| CCCOc1ccc(F)cc1-c1cc(C(=O)Nc2ccc(F)cc2)[nH]n1 | 34.5% (active) |
| Cc1ccc(CN2CC(C(=O)NNC(=O)Cn3ccc(C(F)(F)F)n3)CC2=O)cc1 (stereo not given) | -4.1% |
| C=CCn1c(=O)c2ccccc2n2c(SCC(=O)N3CCCc4ccccc43)nnc12 | 10.1% |
| CC(=O)Nc1ccc(OC(=O)COc2ccc(Br)cc2)cc1 | 1.05% |

| SMILES | inhibition |
| --- | --- |
| Cc1cc(Br)cn2c(Cc3ccsc3)c(-c3ccc(C#N)cc3)nc12 | -2.47% |
| COc1ccc(Nc2cc(=O)n(-c3ccccc3)c3c2c(=O)n(C)c(=O)n3C)cc1 | 12.9% |
| COc1ccc(S(=O)(=O)NCCOc2ccccc2)cc1F | -7.76% |
| COc1cc(OC)c(C2=NOC(C(=O)Nc3c(C)n(C)n(-c4ccccc4)c3=O)C2)cc1Cl (stereo not given) | -4.11% |
| COc1ccc(C(CNC(=O)c2cccc(S(=O)(=O)Nc3ccc(Br)cc3)c2)N(C)C)cc1 (stereo not given) | -2.85% |
| O=C(O)C(c1ccccc1)C1(O)CCCCC1 (stereo not given) | -17.6% |
| COc1ccc(C(=O)NC2CCCc3c2cnn3-c2cccc(C)c2C)c(OC)n1 (stereo not given) | 46.9% (active) |
| CCOC1=C2CN(S(=O)(=O)c3ccc(C)cc3)[C@H](c3cccs3)C[C@H]2[C@H]2C(=O)N(c3ccccc3)C(=O)[C@H]2C1 | 1.5% |
| CC(C)NC(=O)NCCCCCCS(C)=O (stereo not given) | -12% |
| N#C/C(=C/c1ccc(N2CCOCC2)o1)C(=O)N1CCOCC1 | -3.41% |
| CC(C)C(NC(=O)c1c(F)cccc1F)C(=O)NNC(=O)c1ccccc1 (stereo not given) | 7.65% |
| COC(=O)C1=C(C)NC(=O)/C1=C/c1ccc(CNS(=O)(=O)c2ccc(C)cc2)o1 | 8.24% |
| Cc1ccccc1C#CC1=CC(=O)CC(C)(C)C1 | -7.17% |
| C=CCSc1nsc(NC(=O)Nc2cccc(C(C)=O)c2)n1 | 38.7% (active) |
| Cc1ccccc1CN1C(=O)c2ccccc2Sc2ccc(C(=O)NCCCN3CCOCC3)cc21 | -18.2% |
| COc1ccccc1NC(=S)N1CCN(C(c2ccccc2)c2ccccc2)CC1 | 53.1% (active) |
| O=C(COc1ccc(Cl)cc1)Nc1ccccc1CO | 3.31% |
| COc1ccc(N2CCN(C(=O)COc3ccc4c(C)cc(=O)oc4c3)CC2)cc1 | -5.75% |
| CC(=O)c1ccc(N2CCN(C(=O)c3ccc4nc[nH]c4c3)CC2)cc1 | -1.75% |
| COc1ccc(-c2ccc(C(=O)NCCN3CCOCC3)c3occc23)c(C)c1 | 1.54% |
| CC(C)C1Nc2c(C(=O)O)cccc2C(Nc2ccccc2C(=O)O)C1(C)C (stereo not given) | 2.52% |
| CC1=C(C(=O)N2CCOCC2)CC(CC(=O)NCCCN(C)C)C(=O)N1Cc1ccc(C(C)(C)C)cc1 (stereo not given) | -15.7% |
| Cc1cc(C)n(CC(=O)Nc2ccc([N+](=O)[O-])cc2)n1 | -1.63% |

| SMILES | inhibition |
| --- | --- |
| CCN1CCN(CCNC(=O)c2ccc3c(c2)NC(=O)/C(=C\c2cccc(Cl)c2)S3)CC1 | 3.02% |
| CN(Cc1ccc(F)cc1Cl)S(=O)(=O)c1cccs1 | -6.7% |
| CC(CCc1ccccc1)NC(=O)c1cnc(Cl)c(Cl)c1 (stereo not given) | 2.23% |
| COc1ccc(-c2csc(Nc3cccc(C)n3)n2)cc1OC | -13.9% |
| c1ccc2cc3[nH]c(CN4CCCCC4)nc3cc2c1 | -5.8% |
| Cc1ccc(C(C)C)cc1OCCN1CCCC1 | 53% (active) |
| CCOC(=O)[C@H]1[C@H]2COc3ccc(C)cc3[C@@H]2N2C(=O)CN(Cc3ccc(F)cc3)C(=O)[C@@]12C | 35.9% (active) |
| OC[C@@H]1CN(Cc2ccc(F)cc2)C[C@H](n2cnc3c(NC4CCCC4)ncnc32)O1 | -0.24% |
| CC(C)(C)N(CC#CCC(O)(c1ccccc1)C1CCCC1)CCO (stereo not given) | 83.9% (active) |
| COc1ccc(S(=O)(=O)Nc2cc(C)on2)cc1NC(C)=O | -12.3% |
| Cc1ccc(N(Cc2cc3ccccc3[nH]c2=O)C(=O)c2cccs2)cc1 | -3.76% |
| CCOC(=O)c1[nH]c2ccc(OC)cc2c1NC(=O)N1CCOCC1 | -21.5% |
| CCOC(=O)[C@H]1[C@H]2COc3cc(OC)ccc3[C@@H]2N2C(=O)CN(Cc3ccc(Cl)cc3)C(=O)[C@@]12C | -8.3% |
| COc1ccc(C(CNC(=O)c2cccnc2SC)N2CCOCC2)cc1 (stereo not given) | -5.53% |
| Cc1ccc(S(=O)(=O)NC(C)C(=O)NCc2ccc(Cl)cc2)cc1 (stereo not given) | 5.87% |
| COc1ccc(-c2nc3c(s2)CCc2onc(-c4ccc(OC)cc4)c2-3)cc1 | -8.59% |
| c1ccc(CNCc2ccc(CNCc3ccccc3)cc2)cc1 | 2.12% |
| NC(c1ccccc1)c1csc(NC(=O)Nc2cccc(C(F)(F)F)c2)n1 (stereo not given) | 6.11% |
| COc1ccccc1CNS(=O)(=O)c1cc(C(=O)NCc2ccccn2)c(Cl)cc1Cl | 5.67% |
| COc1ccccc1C1SCCN1C(=O)c1ccc([N+](=O)[O-])cc1 (stereo not given) | 62% (active) |
| OCCC1CN(Cc2ccc3nsnc3c2)CCN1C1CCCC1 (stereo not given) | 45.8% (active) |
| CC(C)N(Cc1ccccc1)C(=O)COC(=O)c1ccccc1SCC(=O)N1CCCC1 | 32.7% (active) |
| COc1cc(CC(=O)Nc2nc(-c3ccc(F)c(F)c3)cs2)cc(OC)c1OC | 32.3% (active) |

| SMILES | inhibition |
| --- | --- |
| CC(=O)c1nn(-c2ccccc2)c(=Nc2ccccc2)cc1C | 2.25% |
| COc1ccc(C(=O)NC(=S)NC2CCCCC2)cc1 | -6.7% |
| Cn1nnnc1SCC(=O)N1CCN(C(c2ccccc2)c2ccccc2)CC1 | -2.38% |
| COc1cccc(OC)c1C(=O)N1CCN(Cc2ccccc2F)CC1 | -1.36% |
| CC1(C(=O)NS(=O)(=O)c2ccccc2)CCN1C(=O)Cc1ccc(-c2ccccc2)cc1 (stereo not given) | -13% |
| COc1ccc(S(=O)(=O)N2CCN(C(=O)N(C)C)C2C)cc1 (stereo not given) | -7.85% |
| CCC(C)(C)c1ccc(Oc2ccc(NC(=O)COC(=O)C3=COCCO3)cc2)cc1 | 24.8% (active) |
| CN1CCN(CCCCOc2ccccc2-c2ccccc2)CC1 | -6.34% |
| Cc1ccccc1N1CCN(CCCOc2ccc3c(C)cc(=O)oc3c2)CC1 | 39.5% (active) |
| COc1ccc(/C=N/NC(=O)C(C)N(c2ccc(OC)cc2)S(C)(=O)=O)cc1 (stereo not given) | 3.35% |
| Cc1cc(OC(=O)c2ccc(Cl)cc2)cc(=O)n1C | -25.4% |
| Cc1ccccc1OCC(=O)Nc1ccc(N2CCN(C(=O)C(C)C)CC2)c(Cl)c1 | 34.5% (active) |
| COc1ccc(-c2cc(NC=O)c3ncc(-c4ccccc4)n3c2)cc1OC | 4.7% |
| O=C(CC[C@H]1O[C@@H](n2ccc(=O)[nH]c2=O)[C@H](O)[C@@H]1O)N[C@H](Cc1ccccc1)C(=O)NCCCN1CCCC1=O | -9.33% |
| Cc1cc(C)cc(NC(=O)C(c2ccccc2)N2CCN(CC(=O)N3CCCC3)CC2)c1 (stereo not given) | 3.45% |
| CN(C)S(=O)(=O)N1CCC(Oc2cccc(C(=O)NCCCC3CCCC3)c2)CC1 | 26.7% |
| COc1cc(S(=O)(=O)N(Cc2cccs2)C2CC2)ccc1-n1cnnn1 | -5.47% |
| O=C(CSc1nc2ncccc2[nH]1)Nc1ccc2c(c1)OCCO2 | -2.03% |
| C[C@@H]1CN([C@H](C)CO)C(=O)c2cc(-c3ccc(F)cc3)cnc2O[C@H]1CN(C)C(=O)c1ccc(F)cc1 | -3.76% |
| Cc1ccc(C(=O)NCC(c2cccs2)N(C)C)cc1S(=O)(=O)N1CCOCC1 (stereo not given) | 50.7% (active) |
| OC[C@@H]1CN(Cc2ccc(-c3ccccc3)cc2)C[C@H](n2cnc3c(NC4CCCC4)ncnc32)O1 | 32% (active) |
